Shown are actives, neighbours in structure and some others; about 6.5% of the full set was active somewhere.
HCMV antiviral: qHTS Assay for inhibitors of the human cytomegalovirus (HCMV). HFF cells, HCMV-luciferase reporter, 72 h; stronger effect = lower value. activity change, negative = inhibition, % at 57.5 µM. 410,000 tested, 4.5% active; in the data active = activity change below about -60%; inconclusive = no clear call, values can overlap the other calls; inactive = above about -39%
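Two-dose cell screen: HFF monolayers treated with compounds and infected with luciferase-expressing HCMV at 1 PFU/cell, 72 h at 37C, then lysed for luciferase measurement.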
Vaccinia Venus: qHTS for Stage-Specific Inhibitors of Vaccinia Orthopoxvirus: Venus Reporter Primary qHTS; Vaccinia virus Venus reporter expression, fluorescence; Potency, µM (titrated, usually from 36.5 µM), for inactives: top-dose activity change, negative = inhibition, hits mostly inhibitors; 330,000 tested, 0.46% active; AID 720580, 2013; calls by dose curve; tested in A549 cells; note: potency is the fitted concentration of half-maximal effect; nearly all actives have a fitted effect of over 30% in size
MARV entry inh: qHTS for inhibitors of binding or entry into cells for Marburg Virus. Marburg virus pseudotyped entry inhibition, cell reporter. Potency, µM (titrated, usually from 37.8 µM), without a hit: at the highest dose activity change, negative = inhibition, usual class: inhibitors. 300,000 tested, 1.8% active. AID 540276, 2011; calls by dose curve; tested in HEK293 cells; note: potency is the fitted concentration of half-maximal effect
Vaccinia mCherry: qHTS for Stage-Specific Inhibitors of Vaccinia Orthopoxvirus: mCherry Reporter Primary qHTS | Vaccinia virus mCherry reporter infection, fluorescence | Potency, µM (titrated, usually from 36.5 µM), for the others: top-dose activity change, negative = inhibition, hits mostly inhibitors | 310,000 tested, 0.63% active | AID 720579, 2013; calls by dose curve; tested in A549 cells; note: potency is the fitted concentration of half-maximal effect; nearly all actives have a fitted effect of over 35% in size
FMDV inh: High Throughput Screening for Foot and Mouth Disease Virus Antivirals | FMDV antiviral cell-based qHTS | Potency, µM (doses to about 57.9 µM), for the others: top-dose activity change, negative = inhibition, actives largely listed as inhibitors | 410,000 tested, 1.2% active | AID 1159524, 2015; calls by dose curve; tested in HEK293T cells; note: read-out not given here; potency is the fitted concentration of half-maximal effect; nearly all actives have a fitted effect of over 45% in size
Lassa entry inh: qHTS for Inhibitors of binding or entry into cells for Lassa Virus; Lassa virus pseudotype entry inhibition, cell reporter; Potency, µM (doses to about 37.9 µM), without a hit: top-dose activity change, negative = inhibition, usual class: inhibitors; 300,000 tested, 1.2% active; AID 540256, 2011; calls by dose curve; tested in HEK293 cells; note: potency is the fitted concentration of half-maximal effect; nearly all actives have a fitted effect of over 50% in size
* hit, by the source's call; i = inactive; ? = inconclusive; . = not tested or not shown; ! = repeats disagree; [ ] = remark or other dose. % is set by controls: 0 for no effect and ±100 for the full control effect.

SMILES | HCMV antiviral | Vaccinia Venus | MARV entry inh | Vaccinia mCherry | FMDV inh | Lassa entry inh
Cc1ccc(NC(=O)c2cc(S(=O)(=O)N3CCc4ccccc43)cn2C)c(Cl)c1 | -60.7* | -10.8% | . | -18.3% | -9.5% | 10.1%[46.1 µM]
Fc1ccc(N2CCN(Cc3ccc4c(c3)CN(Cc3cccn3-c3cccnc3)CCO4)CC2)cc1 | . | -3.6% | . | -5.3% | ? | .
CCc1ccc(Nc2n[n+](-c3ccccc3)c(-c3cc(OC)c(OC)cc3Br)s2)cc1 | 22.8 | ? | . | ? | -3.4% | .
Cc1ccc(C(c2nnnn2CCc2ccccc2)N2CCSCC2)cc1 (centres undefined) | ? | -8.2% | 2.24µM* | -20.2% | 19.2% | ?
CCCN1CCc2c(sc(NC(=O)CCS(=O)(=O)c3ccccc3)c2C(=O)OC)C1 | -9.1 | -28.3% | ? | ? | -11.2% | -22.5%
Cc1cc(C(=O)NCc2cc(C)n(C)n2)sc1-c1ccccc1 | -82.6* | -23.8% | ? | -10.5% | -23.8% | -28.5%
O=[N+]([O-])c1ccc(C[n+]2cccc3ccc4cccnc4c32)cc1 | -96.4* | ? | ? | ? | -17.0% | -23.8%
CCCc1nn2cc(-c3ccc(C)c(C)c3)nc2s1 | -62.0* | -6.2% | -7.8%[46.1 µM] | 1.7% | -77.3% | 13.9%[46.1 µM]
CCOC(=O)c1cc2c(=O)n3ccccc3nc2n(Cc2ccco2)c1=NC(=O)c1cccnc1 | -15.9 | -10.9% | 7.3µM* | -13.9% | -1.6% | ?
CCC1CSC(=Nc2ccc(C)cc2)N1C(=O)CN1C(=O)NC2(CCCC2)C1=O (centres undefined) | 172.9 | ? | ? | ? | 7.3% | 10µM*
O=C(Nc1cc2ccccc2oc1=O)c1ccccc1 | -39.2 | -0.2% | 1.26µM* | 3.2% | -80.8% | 2.51µM*
COc1ccc(C(=O)C2CCCN(C/C=C/c3ccccc3OC)C2)c(OC)c1 (centres undefined) | -60.6* | -12.7% | ? | -12.5% | -7.6% | -12.3%[46.1 µM]
O=C(CCCN1C(=O)/C(=C\c2ccccc2)SC1=S)Nc1cccc(C(=O)O)c1 | -16.1 | 1.9% | 5.6%[46.1 µM] | i | -2.4% | -0.4%
CNc1ccc(/C=C2\C=Cc3ccccc32)cc1Cl | . | -15.3% | . | -23.1% | . | .
CCOC(=O)c1sc(NC(=O)c2cccc(S(=O)(=O)N3CCc4ccccc43)c2)c(C#N)c1C | -98.9* | . | . | . | ? | .
CC(C)(C)C(=O)Nc1cccc(S(=O)(=O)NC2=NCCC2)c1 | ? | -17.5% | 19.5% | i | -2.3% | ?
CCOC(=O)c1c(-c2ccc(C)o2)csc1NC(=S)NC(=O)c1cccs1 | ? | -24.2% | ? | i | -20.4% | 23.1µM*
COc1cc2c3nc4n(c(=O)c3n(CC(=O)NCC3CCCO3)c2cc1OC)CCS4 (centres undefined) | -91.5* | -10.1% | 4.2%[46.1 µM] | i | -12.5% | 13.1%
COc1ccc(Cl)cc1NC(=O)Nc1cnccn1 | -85.3* | . | . | . | -16.5% | .
COc1ccc(Nc2c3c(nc4ccccc24)CCCC3)cc1OC | 8.2 | -7.8% | 8.91µM* | ? | -24.6% | -24.4%
Cc1ccccc1N1CC(c2nc3ccccc3n2CCC2CCCCC2)CC1=O (centres undefined) | ? | ? | 2.9%[46.1 µM] | -9.7% | ? | -2.0%[46.1 µM]
COc1ccccc1CNC(=O)C1CCN(S(=O)(=O)c2cccc3cccnc23)CC1 | -70.8* | -8.6% | -4.7% | 8.2% | 0.0% | .
CCCS(=O)(=O)NCc1c(C)ncc2c1CCN(C(=O)c1ccc3[nH]c4c(c3c1)CCCC4)C2 | . | 6.8% | . | -10.2% | -12.4% | .
CCOc1ccc(C2c3c(-c4cc(C)ccc4O)n[nH]c3C(=O)N2Cc2cccnc2)cc1OCC (centres undefined) | -10.1 | -0.7% | ? | -8.3% | -17.7% | ?
Cn1cnnc1Sc1cc(N2CCN(S(=O)(=O)c3ccccc3)CC2)ccc1[N+](=O)[O-] | -34.3 | . | -16.3% | . | -1.9% | -8.1%
Cc1ccc(NS(=O)(=O)c2ccc(-c3cc(C)no3)cc2)c(C)c1 | -65.1* | -27.6% | . | -23.1% | -27.2% | ?
CC(=NNC(=S)N1CCN(C2CCCCCC2)CC1)c1ccccn1 | -96.5* | ? | ? | ? | ? | 0.282µM*
Cc1cccc(-c2nc(CCNC(=O)c3ccco3)cs2)c1 | -68.2*! | -12.0% | . | -3.8% | -24.7% | -15.5%[46.1 µM]
Cc1cccc(NC(=O)c2ccc3oc(=O)c(S(=O)(=O)c4ccc(F)cc4)cc3c2)c1C | 46.3 | -3.2% | 14.2%[46.1 µM] | -13.0% | 31.6µM* | 7.0%[46.1 µM]

Bioassay records: PubChem, National Center for Advancing Translational Sciences (NCATS)
